Experimental findings from PubChem BioAssay are described below.

The source made the active and inactive calls. Unless noted, no rule for the calls is given here.

Assay [1] has as its system Wnt5a (protein binding on small-molecule microarray). The experiment in a line: small molecules binding Wnt5a protein – biophysical, small-molecule microarray, 635/667 nm fluorescence, primary screen (AID 1142).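 Also: fluorescence read at 667 nm with signal to noise per printed feature.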 The note with it: 635 nm fluorescence, higher = more signal.
A short description of assay [2]: ATP-based viability of Huh7 replicon cells – cell-based, CellTiter-Glo luminescence, basal, 48 h, cytotoxicity control for HCV replication inhibitor project, primary screen (AID 1143).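 Also: Huh7 hepatoma cells carrying a hepatitis C replication reporter with no stimulus; test concentration not given here.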 The note with it: higher = more signal, called active from +8 up or from −8 down.
Assay [3] in a line: Pseudomonas biofilm growth suppression – PAO1 strain, BacTiter-Glo luminescence, LB-PBS, primary screen (AID 1144). The following applies: P. aeruginosa PAO1 biofilm, 12 h, higher = more signal.
A short description of assay [4]: basal CRE-LacZ reporter activity in PC12 – cell-based, unstimulated, primary screen (AID 1145). The note with it: no forskolin, luminescence, 4.5 h, higher = more signal, called active from +8 up or from −8 down.
Assay [5] is described as follows: forskolin-driven CRE-LacZ activity in PC12 – cell-based, CRE-LacZ reporter, forskolin-stimulated, primary screen (AID 1146).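 Also: PC12 cells with 6xCRE LacZ reporter stimulated by forskolin 10 µM; beta-galactosidase reporter signal reflecting CREB driven transcription.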 The note with it: luminescence, 4.5 h, higher = more signal, called active from +8 up or from −8 down.
The target in assay [6] is Streptavidin (Streptomyces avidinii) (UniProt P22629). Description: compounds binding control protein streptavidin – biophysical, small-molecule microarray, 635/667 nm fluorescence, artefact control for SMM compound annotation, primary screen (AID 1147).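 Also: signal reflects streptavidin binding to arrayed compounds as a control protein.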 The note with it: higher = more signal.
Assay [7] in a line: probe aInhba binding on compound microarray – biochemical, small-molecule microarray, 635/667 nm fluorescence, primary screen (AID 1148).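 Also: score merges 667nm spot fluorescence with signal-to-noise for antibody binding to printed compounds.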 The note with it: higher = more signal.
In assay [8] the target is Torsin-1A (Homo sapiens) (UniProt O14656). Description: TOR1A wild-type binding on microarray – cell lysate, small-molecule microarray, lysate, 635/667 nm, primary screen (AID 1149). The following applies: COS7 hTOR1A-WT lysate, 635 nm fluorescence, higher = more signal.
Assay [9] shares this target. Description: torsin A mutant lysate binding on microarrays – cell lysate, small-molecule microarray, COS7 lysate, 635/667 nm fluorescence, primary screen (AID 1150).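 Also: score pools 667 nm emission and signal to noise measuring lysate protein binding.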 The note with it: COS7 hTOR1A mutant lysate, 635 nm fluorescence, higher = more signal.
Assay [10] concerns Sonic hedgehog protein (Shh). The experiment in a line: Sonic hedgehog microarray binding compounds – biochemical, small-molecule microarray, 635/667 nm fluorescence, primary screen (AID 1151).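 Also: Shh protein binding to compounds spotted on small-molecule microarray slides; score combines spot fluorescence intensity with signal-to-noise across triplicate slides.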 The following applies: 635 nm fluorescence, higher = more signal.
Assay [11] in a line: optical density shifts of acrAB sulA E. coli – strain DRC41, OD650, 48 h, E. coli filamentation inducer project, primary screen (AID 1152).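 Also: E. coli MC1000 strain DRC41 lacking acrAB efflux pump and sulA.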 The note with it: higher = more signal, called active from +8 up or from −8 down.
Assay [12] can be described thus: probe aLefty1 binding on compound microarray – biochemical, small-molecule microarray, 635/667 nm fluorescence, primary screen (AID 1153).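 Also: score merges spot fluorescence with signal-to-noise ratio from the scanned slide images.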 The following applies: higher = more signal.
A short description of assay [13]: plasmodial surface anion channel blockers, osmotic lysis – cell-based, P. falciparum Indochina, OD700, 1 h, primary screen (AID 1154). The following applies: P. falciparum Indochina infected RBC osmotic lysis, higher = more signal, called active from +8 up or from −8 down.
Assay [14] can be described thus: plasmodial surface anion channel blockers, osmotic lysis – cell-based, P. falciparum Indochina, OD700, 2 h, primary screen (AID 1155).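 Also: lysis reports solute entry through the parasite surface anion channel PSAC.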 The note with it: P. falciparum Indochina infected erythrocytes, higher = more signal, called active from +8 up or from −8 down.
Assay [15] is described as follows: changes in parasitized red cell lysis, either direction – P. falciparum Indochina, OD700, 3 h, PSAC antagonist project, primary screen (AID 1156). The following applies: P. falciparum-infected erythrocytes, osmotic lysis, higher = more signal, called active from +8 up or from −8 down.
Assay [16] is described as follows: plasmodial surface anion channel blockers, osmotic lysis – cell-based, P. falciparum Indochina, OD700, 18 h, primary screen (AID 1157). The note with it: P. falciparum Indochina infected erythrocytes, osmotic lysis OD700, 18 h; higher = more signal, called active from +8 up or from −8 down.
A short description of assay [17]: S6 kinase pathway phospho-S6 level changes – cell-based, A549, cytoblot, luminescence, serum-stimulated, primary screen (AID 1158).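 Also: serum-stimulated A549 lung adenocarcinoma cells; signal is phosphorylated S6 detected by cytoblot immunostaining with HRP secondary.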 The note with it: 5 h, higher = more signal.
The target in assay [18] is NADPH oxidase 2 (Homo sapiens) (UniProt P04839). The experiment in a line: compounds shifting NOX2 Amplex Red fluorescence – cell-based, HEK293-NOX2, PMA-stimulated, NOX inhibitor project, primary screen (AID 1159). Also: test concentration not given here. The following applies: 45 min, higher = more signal, called active from +8 up or from −8 down.
For assay [19], the target named is NADPH oxidase 4 (Homo sapiens) (UniProt Q9NPH5). Description: compounds shifting NOX4 Amplex Red fluorescence – cell-based, HEK293-NOX4, tetracycline-induced, NOX inhibitor project, primary screen (AID 1160). The following applies: HEK293-NOX4, Amplex Red H2O2 fluorescence, 45 min; higher = more signal, called active from +8 up or from −8 down.
For assay [20], the target named is NADPH oxidase 5 (Homo sapiens) (UniProt Q96PH1). Description: compounds shifting NOX5 Amplex Red fluorescence – cell-based, HEK293-NOX5, NOX inhibitor project, primary screen (AID 1161). The note with it: HEK293-NOX5, ionomycin, 45 min, higher = more signal.
Sequence of NADPH oxidase 5 (Homo sapiens) (Q96PH1 whole entry, looked up): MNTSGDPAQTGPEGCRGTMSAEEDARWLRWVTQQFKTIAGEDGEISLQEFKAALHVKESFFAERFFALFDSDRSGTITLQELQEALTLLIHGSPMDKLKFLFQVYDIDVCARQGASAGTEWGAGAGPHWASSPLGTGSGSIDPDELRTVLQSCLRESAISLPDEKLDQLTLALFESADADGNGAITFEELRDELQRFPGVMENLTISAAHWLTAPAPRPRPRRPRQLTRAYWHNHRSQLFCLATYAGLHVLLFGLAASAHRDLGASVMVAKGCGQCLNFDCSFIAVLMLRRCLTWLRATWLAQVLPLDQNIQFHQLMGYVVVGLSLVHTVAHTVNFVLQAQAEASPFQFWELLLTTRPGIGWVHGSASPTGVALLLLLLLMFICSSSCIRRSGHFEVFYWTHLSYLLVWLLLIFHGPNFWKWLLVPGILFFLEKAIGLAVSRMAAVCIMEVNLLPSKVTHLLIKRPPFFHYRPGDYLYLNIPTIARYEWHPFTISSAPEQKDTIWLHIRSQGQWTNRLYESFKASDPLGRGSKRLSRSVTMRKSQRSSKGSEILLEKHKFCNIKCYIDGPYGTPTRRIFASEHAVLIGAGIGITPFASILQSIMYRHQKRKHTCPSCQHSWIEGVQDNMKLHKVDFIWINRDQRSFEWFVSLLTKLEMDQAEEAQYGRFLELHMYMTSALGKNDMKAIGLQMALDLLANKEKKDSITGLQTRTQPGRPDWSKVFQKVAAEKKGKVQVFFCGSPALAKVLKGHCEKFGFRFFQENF

Sequence of NADPH oxidase 4 (Homo sapiens) (Q9NPH5 whole entry, looked up): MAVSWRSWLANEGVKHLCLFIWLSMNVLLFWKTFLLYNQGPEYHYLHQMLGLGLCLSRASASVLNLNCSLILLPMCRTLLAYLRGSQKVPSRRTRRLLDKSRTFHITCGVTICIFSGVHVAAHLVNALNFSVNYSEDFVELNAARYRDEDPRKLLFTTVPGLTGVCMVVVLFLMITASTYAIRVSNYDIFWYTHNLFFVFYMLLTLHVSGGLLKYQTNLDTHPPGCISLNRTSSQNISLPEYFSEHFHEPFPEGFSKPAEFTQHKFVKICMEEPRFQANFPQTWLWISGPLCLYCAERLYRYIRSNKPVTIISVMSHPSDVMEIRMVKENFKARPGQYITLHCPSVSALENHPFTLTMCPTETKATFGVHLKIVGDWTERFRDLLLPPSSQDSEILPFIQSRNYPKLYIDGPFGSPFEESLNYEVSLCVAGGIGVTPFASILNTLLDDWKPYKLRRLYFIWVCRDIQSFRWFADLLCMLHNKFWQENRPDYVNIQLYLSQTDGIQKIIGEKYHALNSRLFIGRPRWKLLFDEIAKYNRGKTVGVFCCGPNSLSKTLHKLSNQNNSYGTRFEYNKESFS
Sequence of Torsin-1A (Homo sapiens) (O14656 whole entry, looked up): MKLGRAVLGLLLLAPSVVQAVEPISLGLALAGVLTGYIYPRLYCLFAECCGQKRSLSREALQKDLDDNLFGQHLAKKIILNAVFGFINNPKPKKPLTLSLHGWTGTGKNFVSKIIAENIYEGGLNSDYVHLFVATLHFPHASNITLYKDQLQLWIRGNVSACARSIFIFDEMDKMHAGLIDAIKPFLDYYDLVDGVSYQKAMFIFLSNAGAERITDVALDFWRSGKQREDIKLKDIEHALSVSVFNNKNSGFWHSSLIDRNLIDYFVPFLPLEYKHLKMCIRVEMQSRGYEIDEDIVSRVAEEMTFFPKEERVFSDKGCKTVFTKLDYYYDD
Sequence of Streptavidin (Streptomyces avidinii) (P22629 whole entry, looked up): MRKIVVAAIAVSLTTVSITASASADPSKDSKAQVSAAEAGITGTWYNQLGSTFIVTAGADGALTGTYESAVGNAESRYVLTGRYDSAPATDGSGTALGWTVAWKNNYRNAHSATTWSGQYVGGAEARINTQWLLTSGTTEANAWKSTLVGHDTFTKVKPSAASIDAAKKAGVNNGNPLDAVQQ
Sequence of NADPH oxidase 2 (Homo sapiens) (P04839 whole entry, looked up): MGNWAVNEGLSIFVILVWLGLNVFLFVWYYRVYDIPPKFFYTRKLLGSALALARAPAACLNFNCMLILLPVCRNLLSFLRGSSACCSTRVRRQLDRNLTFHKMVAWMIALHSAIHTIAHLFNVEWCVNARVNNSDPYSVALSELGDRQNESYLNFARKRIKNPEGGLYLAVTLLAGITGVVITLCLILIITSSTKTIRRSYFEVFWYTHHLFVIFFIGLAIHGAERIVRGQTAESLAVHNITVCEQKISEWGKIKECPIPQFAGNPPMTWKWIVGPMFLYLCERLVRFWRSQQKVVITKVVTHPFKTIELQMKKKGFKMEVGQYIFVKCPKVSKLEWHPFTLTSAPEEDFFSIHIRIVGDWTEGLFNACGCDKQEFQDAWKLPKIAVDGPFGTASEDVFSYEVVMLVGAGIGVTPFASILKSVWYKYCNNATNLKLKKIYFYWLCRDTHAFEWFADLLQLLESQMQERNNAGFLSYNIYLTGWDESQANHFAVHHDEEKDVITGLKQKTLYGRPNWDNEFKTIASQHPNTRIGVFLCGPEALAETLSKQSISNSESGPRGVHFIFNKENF

Regarding `COc1ccc(NN2C(C(O)c3ccc(F)cc3)C=CC3C(=O)N(C4CCCCC4)C(=O)C32)cc1` (stereo not given), the composite z-score in assay [1] came out at 0.0942; in [6], 1.58; in [7], 0.112; with Torsin-1A (Homo sapiens) [8] it was 0.638; in the assay with Torsin-1A (Homo sapiens) [9] it was 0.197; in assay [10] it was 0.244. The compound further had a composite z-score in assay [12] of 0.0561. Moreover, the z-score is -0.591 (inactive) in assay [2]; -0.796 (inactive) in assay [3]; 1.24 (inactive) in [4]; 1.08 (inactive) in assay [5]; -1.24 (inactive) in [11]; 5.76 (inactive) in assay [13]. Also, the z-score in assay [14] is 1.42 (inactive); in assay [15], 0.37 (inactive); in [16] it was 0.856 (inactive); in [17], -0.54; in assay [18], -1.73 (inactive); in [19], -3.25 (inactive). In assay [20], the z-score is -1.23.

Regarding `COCCOC(=O)N1C(=O)[C@@]2(c3cc(C#CCC(C(=O)OC)C(=O)OC)ccc31)[C@H](c1ccc(O)cc1)N1[C@H](c3ccccc3)[C@H](c3ccccc3)OC(=O)[C@H]1[C@@H]2C(=O)N1CCc2cc(OC)c(OC)cc2C1`, the composite z-score is 0.227 in assay [1]; -0.341 in assay [6]; 0.0714 in assay [7]; 0.0553 with Torsin-1A (Homo sapiens) [8]; 0.391 with Torsin-1A (Homo sapiens) [9]; 1.31 in assay [10]. In assay [12], the composite z-score was -0.149. For the same compound, the z-score was -0.233 (inactive) in assay [2]; 0.12 (inactive) in assay [3]; 0.0384 (inactive) in [4]; 0.118 (inactive) in assay [5]; 0.904 (inactive) in assay [11]; 0.442 (inactive) in assay [13]. Moreover, the z-score is 0.0876 (inactive) in assay [14]; 0.328 (inactive) in assay [15]; 0.394 (inactive) in assay [16]; 0.161 in assay [17]; 1.94 (inactive) in [18]; 0.336 (inactive) in assay [19]. The z-score in [20] worked out at 1.23.

Consider `COCCOC(=O)N1C(=O)[C@@]2(c3cc(C#CCNC(N)=O)ccc31)[C@H](c1ccccc1OCCO)N1[C@H](c3ccccc3)[C@H](c3ccccc3)OC(=O)[C@H]1[C@@H]2C(=O)N1CCCCCCC1`, for which the composite z-score in assay [1] turned out to be 0.112; in assay [6], 0.777; in assay [7], 0.168; with Torsin-1A (Homo sapiens) [8], 0.419; in the assay with Torsin-1A (Homo sapiens) [9], 0.367; in assay [10] it was 0.83. The same compound showed a composite z-score in [12] of 0.359. Moreover, the z-score is -0.923 (inactive) in [2]; 0.342 (inactive) in [3]; 0.2 (inactive) in assay [4]; 1.97 (inactive) in [5]; -0.583 (inactive) in assay [11]; 1.21 (inactive) in [13]. For the same compound, the z-score is 0.696 (inactive) in [14]; 0.346 (inactive) in [15]; 0.238 (inactive) in [16]; -0.418 in assay [17]; 1.39 (inactive) in assay [18]; 1.05 (inactive) in assay [19]. The z-score in assay [20] was 0.903.

Regarding `O=C1C2C=CC(C(O)c3ccccn3)N(Nc3ccc([N+](=O)[O-])cc3)C2C(=O)N1c1ccccc1` (stereo not given), the composite z-score in [1] was 0.333; in assay [6], 1.24; in assay [7] it was 0.0589; with Torsin-1A (Homo sapiens) [8], -0.146; in the assay with Torsin-1A (Homo sapiens) [9] it was 0.098; in [10] it was 0.04. In assay [12], this compound yielded a composite z-score of 0.0768. The z-score in assay [2] was -0.476 (inactive); in assay [3] it was -0.277 (inactive); in assay [4] it was 0.379 (inactive); in assay [5] it was -0.0636 (inactive); in assay [11], -1.5 (inactive); in assay [13], 4.59 (inactive). The z-score in assay [14] was 1.04 (inactive); in assay [15], 0.809 (inactive); in assay [16], 0.509 (inactive); in assay [17], -0.967; in assay [18] it was -0.261 (inactive); in assay [19], -1.7 (inactive). Also, the z-score in assay [20] is -1.62.

As for `CO[C@H]1O[C@H](CO)[C@@H](OC(=O)CCc2ccccc2)[C@@H]2OC(=O)[C@@H](Cc3ccc4ccccc4c3)C/C=C/C[C@H](Cc3ccc4ccccc4c3)C(=O)O[C@@H]12`, the composite z-score was 0.0032 in [1]; -0.452 in assay [6]; -0.13 in [7]; -1.32 with Torsin-1A (Homo sapiens) [8]; 1.06 with Torsin-1A (Homo sapiens) [9]; -0.657 in assay [10]. This compound returned a composite z-score in [12] of -0.949. Moreover, the z-score in assay [2] was -2.59 (inactive); in assay [3], -0.302 (inactive); in assay [4], -0.151 (inactive); in [5], 0.336 (inactive); in assay [11], 0.411 (inactive); in [13], 2.85 (inactive). For the same compound, the z-score in [14] was -0.498 (inactive); in assay [15], -1.88 (inactive); in assay [16], -1.71 (inactive); in [17], 0.795; in assay [18] it was 1.5 (inactive); in assay [19] it was -0.27 (inactive). In [20], the z-score was -0.995.

For the compound `CC(C)(C)OC(=O)CC[C@]1(C(N)=O)N=C(c2ccc(OCCCO)cc2)O[C@H]1c1ccccc1N=[N+]=[N-]`, the composite z-score is 0.641 in [1]; 1.49 in assay [6]; 0.0966 in [7]; 0.448 with Torsin-1A (Homo sapiens) [8]; 0.424 in the assay with Torsin-1A (Homo sapiens) [9]; -0.74 in assay [10]. Further, in [12], the composite z-score is 0.267. The z-score is -0.284 (inactive) in [2]; 0.303 (inactive) in [3]; 1.05 (inactive) in [4]; -0.677 (inactive) in assay [5]; 0.831 (inactive) in assay [11]; 30.5 (active) in assay [13]. The z-score is 32.4 (active) in assay [14]; 0.697 (inactive) in [15]; 2.48 (inactive) in [16]; -0.3 in [17]; -0.285 (inactive) in assay [18]; 0.324 (inactive) in assay [19]. The z-score in assay [20] is -1.19.

Regarding `COc1ccc(-c2cc3c(c(CCc4ccccc4)n2)[Si](C(C)C)(C(C)C)O[C@H]3c2ccccc2)cn1`, the composite z-score was -0.143 in assay [1]; 0.547 in [6]; -0.0762 in [7]; -0.719 with Torsin-1A (Homo sapiens) [8]; -0.534 in the assay with Torsin-1A (Homo sapiens) [9]; 0.431 in [10]. The composite z-score in assay [12] is -0.193. In addition, the z-score was -0.248 (inactive) in assay [2]; -0.113 (inactive) in [3]; 4.67 (inactive) in assay [4]; -0.0122 (inactive) in assay [5]; 0.0534 (inactive) in assay [11]; 4.29 (inactive) in assay [13]. Also, the z-score in assay [14] was 1.36 (inactive); in [15], -0.449 (inactive); in assay [16], 0.775 (inactive); in [17] it was -0.643; in assay [18], 0.947 (inactive); in [19] it was 0.741 (inactive). For the same compound, the z-score in assay [20] stood at 0.0862.

Take `COCCOC(=O)N1C(=O)[C@@]2(c3cc(C#CCCO)ccc31)[C@H](C(=O)N1CCN(c3ncccn3)CC1)[C@H]1C(=O)O[C@H](c3ccccc3)[C@H](c3ccccc3)N1[C@@H]2c1ccc(OCCO)cc1`: the composite z-score in assay [1] was 0.624; in assay [6] it was 1.26; in [7], 0.0528; with Torsin-1A (Homo sapiens) [8], -0.279; with Torsin-1A (Homo sapiens) [9], 0.458; in assay [10], 1.99. This compound also had a composite z-score in [12] of 0.197. The z-score in [2] was -0.445 (inactive); in [3], 0.386 (inactive); in assay [4], 1.05 (inactive); in assay [5] it was 0.136 (inactive); in [11] it was -0.862 (inactive); in [13], 11.4 (active). For the same compound, the z-score in [14] was 3.12 (inactive); in assay [15] it was 0.72 (inactive); in [16], 1.39 (inactive); in [17], -0.633; in [18], 1.45 (inactive); in [19], 0.709 (inactive). In [20], the z-score came out at 1.21.
